Assay results reported in PubChem BioAssay (NCATS).
Records with an inconclusive call do not appear. The source made the active and inactive calls. The call rests on the fitted dose curve; in most records, active means well fitted cell-killing curve with a large enough effect; inconclusive means small, poorly fitted or top-dose-only effect; inactive means flat fitted curve, though single readings scatter.

Assay: Cell Viability - LYMP2-023 (AID 975);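 further: plate controls were DMSO only for no effect and 92 µM tetraoctylammonium bromide control for full effect; nearly all actives have a fitted effect of over 55% in size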
Conditions: LYMP2-023 lymphoblastoid cell viability; series mostly up to 92.2 µM; activity change, negative = cytotoxicity: at the top concentration
Text: NIH Chemical Genomics Center [NCGC]
NIH Molecular Libraries Screening Centers Network [MLSCN]
National Institutes of Environmental Health Sciences [NIEHS]
National Toxicology Program [NTP]
We have developed a 1536-well cell-based assay for quantitative high throughput screening (qHTS) against a number of cell lines to determine in vitro cytotoxicity of small molecules. This particular assay uses a human lymphoblastoid cell line (LYMP2-023) purchased from Coriell Institute for Medical Research.
NCGC Assay Protocol Summary:
The CellTiter-Glo luminescent cell viability assay (Promega) is a homogeneous method to measure the number of viable cells in culture. The end point readout of this assay is based on quantitation of intracellular ATP, an indicator of metabolic activity, using the luciferase reaction. Luciferase catalyzes the oxidation of beetle Luciferin to oxyluciferin and light in the presence of ATP. The luminescent signal is proportional to amount of ATP present.
Using the CellTiter-Glo luminescent cell viability assay, the amount of cellular ATP was measured in the lymphoblastoid cell line with complete culture medium following compound treatment for 24 hours. The assay was performed in opaque white Kalypsys 1536-well plates. In the screen, tetraoctylammonium bromide was used as positive control. Library compounds were measured for their ability to cause acute toxicity in the cell line, as reflected by a decrease in intracellular ATP levels, in a concentration-dependent manner. […] AC50 values were determined from concentration-response data modeled with the standard Hill equation.
qHTS protocol for CellTiter Glo lymphoblastoid cellular assay
[Step] [Parameter] [Value] [Description]
1. Reagent; 5 uL; 2500 lymphoblastoid cells/well
2. Time; 5 hr; 37 C incubation
4. Controls; 23 nL; Tetraoctylammonium bromide 6.4pM to 92 uM
5. Time; 24 hr; 37 C incubation
6. Reagent; 5 uL; CellTiter Glo reagent
7. Time; 30 min; Room Temperature
8. Detection; Luminescence; Viewlux plate reader
Keywords: cell viability, cytotoxicity, lymphoblastoid cell line, luminescence, NTPHTS, NTPHTS_NCGC, NIEHS, DSSTox, MLSMR, MLSCN, NIH Roadmap, qHTS, NCGC

SMILES	activity change, negative = cytotoxicity
N#CC(O)c1ccccc1 (stereo not given)	-0.0942% (inactive)
ClC=CCl	2.63% (inactive)
ClCc1ccccc1	0.522% (inactive)
CCCCCC[N+](=O)[O-]	1.07% (inactive)
C=CCO	-8.31% (inactive)
CC(C#N)CCC#N (stereo not given)	-2.26% (inactive)
Nc1ccc(-c2ccc(N)c(Cl)c2)cc1Cl	-25.8% (inactive)
O=[N+]([O-])c1ccc(O)c([N+](=O)[O-])c1	1.38% (inactive)
Cc1ccc(N=C=O)cc1N=C=O	-14.5% (inactive)
Nc1cccc(Cl)c1	1.01% (inactive)
Cc1coc2c1CCC(C)C2 (stereo not given)	0.223% (inactive)
CN(C)c1ccccc1	0.47% (inactive)
COC(=O)Nc1cccc(OC(=O)Nc2cccc(C)c2)c1	3.59% (inactive)
N#CCCCCC#N	1.49% (inactive)
ClC(Br)Br	-8.46% (inactive)
Cc1cc(-c2cc(C)c(N)c(C)c2)cc(C)c1N	1.33% (inactive)
O=[N+]([O-])c1ccccc1O	6.7% (inactive)
Cc1ccccc1[N+](=O)[O-]	-2.37% (inactive)
Cc1cc(N=Nc2ccccc2C)ccc1N	-10.6% (inactive)
CCCCCCCCCCCOC(=O)c1ccccc1C(=O)OCCCCCCCCCCC	1.02% (inactive)

SMILES	activity change, negative = cytotoxicity
O=[N+]([O-])c1ccc2c3c(cccc13)CC2	-2.78% (inactive)
S=C1NCCN1	-0.7% (inactive)
N#C/C(N)=C(/N)C#N	-5.76% (inactive)
O=[N+]([O-])c1cccc(O)c1	-2.81% (inactive)
CC(C)(C)C(O)(CCc1ccc(Cl)cc1)Cn1cncn1 (stereo not given)	-7.55% (inactive)
C/C=C/C=O	-3.25% (inactive)
C=CCCl	3.5% (inactive)
Cl/C=C\Cl	0.792% (inactive)
BrCC(Br)C1CCC(Br)C(Br)C1 (stereo not given)	-8.74% (inactive)
ClC(Cl)C(Cl)Cl	-4.52% (inactive)
O=[N+]([O-])c1ccccc1-c1ccccc1	-2.11% (inactive)
CC(C)OC(=O)Cc1ccccc1	0.746% (inactive)
CC(C)[C@]12CC(=O)[C@H](C)[C@H]1C2	-3.34% (inactive)
Cc1ccc(N)cc1N	-2.68% (inactive)
Cc1cccc(N)c1C	-14.5% (inactive)
CC(C)CC(C)N (stereo not given)	-0.777% (inactive)
C=CC=O	3.3% (inactive)
C=CC(=O)OCC(C)C	-3.99% (inactive)
C=CCc1cc(OC)c2c(c1)OCO2	2.63% (inactive)
Nc1ccc(Cc2ccc(N)c(Cl)c2)cc1Cl	-2.15% (inactive)
